# ± gives the standard deviation of the averaged measurements.
# Legend:
# DLD1 [1] = assay: cell viability (CellTiter-Glo) relative to plate median (fraction of plate median); higher = more viable cells; conditions: 5 µM; treatment time 24 h; reporter: 7TFP
# Outline: (§1)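 Values are well luminescence normalised to the plate median, from either a firefly luciferase or a CellTiterGlo readout on parallel plates. The cells, colorectal cancer lines stably transduced with lentiviral 7TFP or TCF4/Wnt firefly luciferase reporters, were treated with library compounds at a final 5 µM for 24 h. The mean of two independent replicates is listed.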
# HCT116 = assay: as above; conditions: 5 µM; treatment time 24 h; reporter: TCF4/Wnt
# Outline: as §1
# SW480 [2] = assay: as above; conditions: 5 µM; treatment time 24 h; reporter: 7TFP
# Outline: as §1
# DLD1 [3] = assay: TCF/Wnt firefly luciferase reporter signal relative to plate median (fraction of plate median); higher = higher Wnt reporter signal; conditions: 5 µM; treatment time 24 h; reporter: 7TFP
# Outline: as §1
# SW480 [4] = assay: as above; conditions: 5 µM; treatment time 24 h; reporter: 7TFP
# Outline: as §1
SMILES,cell viability (DLD1 [1]),cell viability (HCT116),cell viability (SW480 [2]),TCF/Wnt firefly luciferase reporter signal (DLD1 [3]),TCF/Wnt firefly luciferase reporter signal (SW480 [4])
N=C(N)NC(=N)Nc1ccccc1,0.96 ± 0.014,0.969 ± 0.034,0.958 ± 0.021,0.946 ± 0.052,0.99 ± 0.015
CCCn1c(=O)c2[nH]c(C3CCCC3)nc2n(CCC)c1=O,0.998 ± 0.059,1.03 ± 0.047,1.02 ± 0.037,1.04 ± 0.16,0.968 ± 0.073
O=C1c2ccccc2C(=O)C1c1ccccc1,1.02,1.02 ± 0.048,1.02,1.12 ± 0.014,1.15 ± 0.071
COc1ccc([C@@H]2CC(=O)c3c(O)cc(O)cc3O2)cc1O,1.01 ± 0.014,0.93 ± 0.052,0.9885 ± 0.0092,1.02 ± 0.11,0.982 ± 0.04
Nc1ccc(S(=O)(=O)O)cc1.Nc1ccc(S(=O)(=O)O)cc1.[Zn],1.08 ± 0.18,1.01 ± 0.049,1.105 ± 0.0071,1.03 ± 0.12,1.015 ± 0.0071
FC(F)(F)COCC(F)(F)F,0.944 ± 0.047,0.922 ± 0.041,0.99 ± 0.029,0.762 ± 0.016,0.825 ± 0.1
CC(=O)Oc1c(C)c(C)c2c(c1C)CCC(C)(CCCC(C)CCCC(C)CCCC(C)C)O2 (stereo not drawn) [alpha-TOCHOPHERYL ACETATE],1.06 ± 0.085,1.02 ± 0.092,1.06 ± 0.014,1.12 ± 0.18,1.09 ± 0.057
CN(C)CCOC(=O)C(c1ccccc1)C1(O)CCCC1 (stereo not given),0.986 ± 0.0014,1.07 ± 0.099,1 ± 0.013,1.12 ± 0.12,1.05 ± 0.12
CC1(C)CC[C@]2(C)CC[C@]3(C)C(=CC[C@@H]4[C@@]5(C)CC[C@H](O)C(C)(C)[C@@H]5CC[C@]43C)[C@@H]2C1 [beta-AMYRIN],1.01 ± 0.073,0.962 ± 0.016,0.994 ± 0.093,0.913 ± 0.016,0.9235 ± 0.0021
COC(=O)C1=C(C)NC(C)=C(C(=O)OC)C1c1ccccc1[N+](=O)[O-],1.05 ± 0.14,0.995 ± 0.11,1.06 ± 0.028,1.04 ± 0.11,1.06 ± 0.078
"CC(C)CCC[C@@H](C)[C@H]1CC[C@H]2[C@@H]3C[C@@H](O)[C@@]4(O)C[C@@H](O)CC[C@]4(C)[C@H]3CC[C@]12C [CHOLESTAN-3beta,5alpha,6beta-TRIOL]",0.991 ± 0.041,0.924 ± 0.083,0.967 ± 0.016,0.9 ± 0.086,0.891 ± 0.076
N=c1ccn2c(n1)O[C@H]1[C@H](O)[C@@H](CO)O[C@H]12,1.16 ± 0.078,0.942 ± 0.034,1.15 ± 0.028,1.08 ± 0.11,1.1
CC(C)(Oc1ccc(CCNC(=O)c2ccc(Cl)cc2)cc1)C(=O)O,1.05 ± 0.014,1.06 ± 0.064,1 ± 0.069,0.919 ± 0.016,0.986 ± 0.02
CC=CC1=C(C(=O)O)N2C(=O)[C@@H](NC(=O)[C@H](N)c3ccc(O)cc3)[C@H]2SC1,0.992 ± 0.012,1.03 ± 0.06,0.983 ± 0.039,1.09 ± 0.099,1.17 ± 0.064
NC(=O)c1cc[n+](CC2=C(C(=O)O)N3C(=O)[C@@H](NC(=O)[C@@H](c4ccccc4)S(=O)(=O)[O-])[C@H]3SC2)cc1,1.01 ± 0.055,0.983 ± 0.067,1.07 ± 0.085,0.967 ± 0.17,0.9605 ± 0.0078
CCCCOc1ccc(OCCCN2CCOCC2)cc1,0.904 ± 0.086,0.976 ± 0.077,0.975 ± 0.011,0.993 ± 0.11,1.06 ± 0.014
"NC(=O)N(CCc1ccccc1)CCc1ccccc1 [N, N-Bis(2-phenylethyl)urea]",1.08 ± 0.085,1.01 ± 0.014,1.06 ± 0.021,1.03 ± 0.028,0.946 ± 0.077
CC(C)C[C@@H]1NC(=O)CNC1=O [Cyclo(leucylglycyl)],0.991 ± 0.042,1.05 ± 0.057,0.949 ± 0.072,0.956 ± 0.028,0.935 ± 0.044
C=C[C@H]1CN2CC[C@H]1C[C@@H]2[C@@H](O)c1ccnc2ccc(OC)cc12,0.963 ± 0.052,0.966 ± 0.042,0.977 ± 0.047,1.21 ± 0.14,0.933 ± 0.021
CC[C@H](/C=C/[C@@H](C)[C@H]1CC[C@H]2[C@@H]3CC=C4C[C@@H](O)CC[C@]4(C)[C@H]3CC[C@]12C)C(C)C,1.04 ± 0.096,1.14 ± 0.14,1.03,1.05 ± 0.014,1 ± 0.066
Cc1ccc(N(CC2=NCCN2)c2cccc(O)c2)cc1,1.01 ± 0.042,0.992 ± 0.2,1.02 ± 0.014,0.92 ± 0.039,0.94 ± 0.044
CC(C)Cc1ccc(C(C)C(=O)O)cc1 (stereo not given),0.962 ± 0.082,1.04 ± 0.028,1.04 ± 0.068,1.03 ± 0.021,1.06 ± 0.028
COc1c(C)c2c(c(O)c1C/C=C(\C)CCC(=O)O)C(=O)OC2,1.03 ± 0.12,0.802 ± 0.03,1.03 ± 0.065,1.045 ± 0.0071,1.14 ± 0.11
CN/C(=N\CCSCc1nc[nH]c1C)NC#N,1.04 ± 0.021,1.12 ± 0.042,1.04 ± 0.021,1.12 ± 0.18,1.06 ± 0.042
Oc1cc(O)c2c(c1)O[C@H](c1cc(O)c(O)c(O)c1)[C@H](O)C2,0.94 ± 0.059,0.897 ± 0.19,0.973 ± 0.024,0.925 ± 0.024,1.07
CC(=O)OCC(=O)[C@@]1(O)CC[C@H]2[C@@H]3C[C@H](C)C4=CC(=O)C=C[C@]4(C)[C@H]3[C@@H](O)C[C@@]21C [6alpha-METHYLPREDNISOLONE ACETATE],1.03 ± 0.05,0.957 ± 0.22,0.994 ± 0.037,0.904 ± 0.15,0.937 ± 0.073
COc1c(-c2ccccc2)oc2c(ccc3occc32)c1=O,1.03 ± 0.035,1.09 ± 0.078,1.03 ± 0.021,1.09 ± 0.078,1.05 ± 0.014
Cc1ccccc1C(OCCN(C)C)c1ccccc1 (stereo not given),1.07 ± 0.13,0.894 ± 0.15,1.01 ± 0.039,1.085 ± 0.0071,1.12 ± 0.085
CC1(C)Oc2ccc3ccc(=O)oc3c2CC1O (stereo not given),0.993 ± 0.011,1.01 ± 0.042,1.07 ± 0.021,0.996 ± 0.19,0.791 ± 0.089
Cc1ccc(C(C)C)cc2c(C)ccc1-2,1.04 ± 0.057,1.085 ± 0.0071,1.06 ± 0.014,1 ± 0.14,0.894 ± 0.16

# — the supplement of paper PMC6522484
